Assay [1] concerns the target Thyrotropin receptor (Homo sapiens) (UniProt P16473). The experiment in a line: qHTS assay to identify small molecule antagonists of the thyroid stimulating hormone receptor (TSHR) signaling pathway (AID 1259385; calls by dose curve; note: nearly all actives have a fitted effect of over 20% in size). In a few lines: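 TSHR-HEK293 cells (800/well) plated 18 h, then compounds with Ro20-1724 and TSH at 1.5 ng/mL final, 30 min at room temperature. cAMP quantified by HTRF (cAMP-d2/anti-cAMP-cryptate, 1 h); 15 concentrations in triplicate.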
(In general: Quantitative high-throughput screening tests each substance at several concentrations.)

Assay [2] in a line: qHTS assay to identify small molecule agonists of the estrogen receptor alpha (ER-alpha) signaling pathway in the presence of an antagonist - cell viability counter screen (AID 1259386).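 Note: series mostly up to about 92 µM; cells exposed to compounds for 22 h at 37 °C before the viability read; nearly all actives have a fitted effect of over 30% in size.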 Put shortly: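 Using estrogen-depleted VM7Luc4E2 cells, the 15-concentration compound series was applied together with 10.0nM ICI-182,780 and incubated 22hr at 37C/5% CO2. Cell viability was then scored by CellTiter-Fluor.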

Assay [3] concerns the target Progesterone receptor (Homo sapiens) (UniProt P06401). Kind of assay: qHTS assay to identify small molecule agonists of the progesterone receptor (PR) signaling pathway (AID 1346784; calls by dose curve; note: nearly all actives have a fitted effect of over 30% in size). Put shortly:
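HEK 293T PR-UAS-bla reporter cells, 2% charcoal-stripped FBS; 6 hr settle at 37C/5% CO2, compound (DMSO) 16 hr, LiveBLAzer B/G FRET substrate 2 hr RT, fluorescence intensity read.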

The target is the same in assay [4]. The experiment in a line: qHTS assay to identify small molecule antagonists of the progesterone receptor (PR) signaling pathway (AID 1346795; active = well fitted inhibition curve with a large enough effect in the signal ratio in the repeat runs, not every such curve was filed as active; the % refers to the signal ratio; note: potency is the fitted concentration of half-maximal effect). Put shortly:
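Beta-lactamase reporter, HEK293T PR-UAS-bla line; 2% charcoal-stripped FBS; 6 hr pre-incubation, 37C/5% CO2. Compound + R5020 1 nM final, 16 hr. LiveBLAzer B/G FRET substrate, 2 hr RT; fluorescence intensity read.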

A short description of assay [5]: qHTS assay to identify small molecule antagonists of the progesterone receptor (PR) signaling pathway - cell viability counter screen (AID 1346798). For activity change, negative = cytotoxicity: series mostly up to about 92 µM. Note: nearly all actives have a fitted effect of over 50% in size. Note: potency is the fitted concentration of half-maximal effect. In a few lines: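 Luminescence readout (CellTiter-Glo, 30 min, RT) of viability in PR-UAS-bla HEK293T cells exposed to compound and R5020 agonist for 16 hr at 37C, 5% CO2; run in the same wells as the beta-lactamase reporter read.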

The nature of assay [6]: qHTS assay to identify small molecule agonists of the progesterone receptor (PR) signaling pathway - cell viability counter screen (AID 1346799; calls by dose curve; note: nearly all actives have a fitted effect of over 45% in size; note: potency is the fitted concentration of half-maximal effect). Put shortly: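 HEK293T PR-UAS-bla, 3,000 cells/well, 2% charcoal-stripped FBS; 6 h settle, compound 16 h at 37C/5% CO2; LiveBLAzer 2 h RT, then CellTiter-Glo 30 min RT, luminescence read.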
Assay [7] in a line: qHTS assay to identify small molecule agonists of the TGF-beta/Smad signaling pathway - cell viability counter screen (AID 1346829). Note: top concentration of the series differs between compounds; nearly all actives have a fitted effect of over 45% in size. In a few lines: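 HEK 293T SBE-bla line, 5 hr compound exposure at 37 C, multiplexed CellTiter-Glo viability read by luminescence.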
Assay [8] is described as follows: qHTS assay to identify small molecule agonists of the TGF-beta/Smad signaling pathway (AID 1346859; active = well fitted activation curve with a large enough effect in the signal ratio in the repeat runs, not every such curve was filed as active; the % refers to the signal ratio; note: series mostly up to about 77 µM). In a few lines: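 Read-out: fluorescence at 460 and 530 nm (405 nm excitation) after a 2 hr room-temperature incubation with beta-lactamase FRET substrate. SBE-bla HEK 293T cells had been treated with test compounds for 5 hr at 37 C.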
In assay [9] the target is Thyrotropin-releasing hormone receptor (Homo sapiens) (UniProt P34981). Kind of assay: qHTS assay to identify small molecule antagonists of the thyrotropin-releasing hormone receptor (TRHR) signaling pathway (AID 1346877; active = well fitted inhibition curve with a large enough effect in the repeat runs, not every such curve was filed as active; note: series mostly up to about 51 µM). In a few lines:
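Calcium signal in dye-loaded TRHR/HEK293 cells; compounds added 5 min before TRH (1 nM final); fluorescence monitored 3 min at 1 s steps.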

Assay [10] can be described thus: qHTS assay to identify small molecule antagonists of the TGF-beta/Smad signaling pathway - cell viability counter screen (AID 1346824). Note: nearly all actives have a fitted effect of over 50% in size. In a few lines: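 SBE-bla HEK 293T cells, incubated overnight, then compound plus 0.25 ng/mL TGF-beta1 (stock added) for 5 hr at 37 C. Viability was read in the same wells by CellTiter-Glo luminescence after 30 min at room temperature.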

The text below walks through data of PubChem BioAssay (Tox21).

A number with no mark means an inactive call. Inconclusive results are not listed. Activity calls are given as the source filed them. Unless noted, calls come from the whole dose curve; as a rule, active = well fitted curve in the direction sought with a large enough effect in the repeat runs; inconclusive = weak or mixed curves; inactive = no such curve, though single readings can be large; an effect the other way counts as inactive or inconclusive.
% is set by controls: 0 for no effect and ±100 for the full control effect.

Thyrotropin receptor (Homo sapiens), sequence (P16473 whole entry, looked up): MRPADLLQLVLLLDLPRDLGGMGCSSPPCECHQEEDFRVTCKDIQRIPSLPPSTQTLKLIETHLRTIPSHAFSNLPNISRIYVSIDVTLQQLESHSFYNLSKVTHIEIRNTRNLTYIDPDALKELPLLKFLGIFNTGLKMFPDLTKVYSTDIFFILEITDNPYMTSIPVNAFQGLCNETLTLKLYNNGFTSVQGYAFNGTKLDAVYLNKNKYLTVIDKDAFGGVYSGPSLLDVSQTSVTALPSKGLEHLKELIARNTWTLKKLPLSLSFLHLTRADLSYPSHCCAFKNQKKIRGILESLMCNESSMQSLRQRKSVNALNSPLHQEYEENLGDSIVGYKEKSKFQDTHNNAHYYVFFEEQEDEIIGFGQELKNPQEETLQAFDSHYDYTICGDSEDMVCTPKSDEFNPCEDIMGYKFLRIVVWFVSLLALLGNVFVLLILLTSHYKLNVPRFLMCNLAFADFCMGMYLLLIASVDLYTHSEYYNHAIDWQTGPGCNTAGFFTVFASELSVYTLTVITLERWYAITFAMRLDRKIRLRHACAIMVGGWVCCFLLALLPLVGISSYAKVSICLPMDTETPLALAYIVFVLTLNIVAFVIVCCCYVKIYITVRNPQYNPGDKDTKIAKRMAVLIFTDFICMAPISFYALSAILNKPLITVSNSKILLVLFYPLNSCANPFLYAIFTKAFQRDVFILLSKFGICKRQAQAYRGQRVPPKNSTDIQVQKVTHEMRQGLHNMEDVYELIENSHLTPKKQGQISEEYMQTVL
Progesterone receptor (Homo sapiens), sequence (P06401 whole entry, looked up): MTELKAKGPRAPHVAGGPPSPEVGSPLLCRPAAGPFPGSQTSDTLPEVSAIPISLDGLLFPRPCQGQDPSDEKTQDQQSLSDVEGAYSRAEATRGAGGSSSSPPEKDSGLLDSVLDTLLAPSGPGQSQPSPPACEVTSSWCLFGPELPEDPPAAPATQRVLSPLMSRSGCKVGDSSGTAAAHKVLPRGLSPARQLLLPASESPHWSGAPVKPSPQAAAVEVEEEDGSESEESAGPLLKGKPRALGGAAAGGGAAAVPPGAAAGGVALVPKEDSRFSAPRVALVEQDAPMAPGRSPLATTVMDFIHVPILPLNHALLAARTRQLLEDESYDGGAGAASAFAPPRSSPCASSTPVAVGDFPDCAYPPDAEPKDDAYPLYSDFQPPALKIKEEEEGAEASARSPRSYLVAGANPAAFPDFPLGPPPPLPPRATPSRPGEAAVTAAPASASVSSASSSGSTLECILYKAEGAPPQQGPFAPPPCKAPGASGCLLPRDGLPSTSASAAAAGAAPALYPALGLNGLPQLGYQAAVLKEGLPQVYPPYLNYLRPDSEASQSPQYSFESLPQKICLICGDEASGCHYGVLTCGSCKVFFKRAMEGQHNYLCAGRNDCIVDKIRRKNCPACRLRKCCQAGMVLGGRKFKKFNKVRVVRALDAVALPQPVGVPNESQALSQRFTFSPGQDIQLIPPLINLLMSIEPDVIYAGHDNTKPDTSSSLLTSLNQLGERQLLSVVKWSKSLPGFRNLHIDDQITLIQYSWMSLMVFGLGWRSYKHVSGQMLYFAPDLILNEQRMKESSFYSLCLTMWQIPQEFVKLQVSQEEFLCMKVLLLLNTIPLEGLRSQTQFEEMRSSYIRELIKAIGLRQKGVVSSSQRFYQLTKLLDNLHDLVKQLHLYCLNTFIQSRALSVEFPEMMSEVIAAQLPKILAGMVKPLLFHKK
Thyrotropin-releasing hormone receptor (Homo sapiens), sequence (P34981 whole entry, looked up): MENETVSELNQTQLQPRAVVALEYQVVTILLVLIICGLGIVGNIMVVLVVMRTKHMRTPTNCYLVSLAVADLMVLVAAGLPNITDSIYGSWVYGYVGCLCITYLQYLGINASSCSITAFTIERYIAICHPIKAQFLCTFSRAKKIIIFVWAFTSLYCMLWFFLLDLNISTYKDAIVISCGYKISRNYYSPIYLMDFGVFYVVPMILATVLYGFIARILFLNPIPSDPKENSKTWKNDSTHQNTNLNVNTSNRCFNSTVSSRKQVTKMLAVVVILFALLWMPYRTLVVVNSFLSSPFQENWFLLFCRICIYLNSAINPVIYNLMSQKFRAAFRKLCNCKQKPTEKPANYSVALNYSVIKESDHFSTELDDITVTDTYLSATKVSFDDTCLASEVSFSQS

Regarding `CCCCC(CC)COCCC#N` (stereo not drawn), the Potency result in assay [1], in [2], in [3], in [4], in assay [5] and in assay [6] was “inactive” throughout. Further, the call in assay [7], in [8] and in assay [9] was inactive.

`COc1ccnc2c1CCCCC2S(=O)c1nc2ccccc2[nH]1` (stereo not drawn): the Potency result in assay [1], in [2], in [3], in [4], in [5] and in assay [6] was “inactive” throughout. Moreover, the call in [7], in [8] and in assay [9] was inactive.

Consider `COc1ccc(CN(CCN(C)C)c2ncccn2)cc1`, for which the Potency entry in assay [1], in assay [2], in [3], in assay [4], in assay [5] and in assay [6] was “inactive” in each case. The molecule was called inactive in assay [10], in [7], in assay [8] and in assay [9].

With `FC1(F)C(F)(F)C(F)(F)C2(F)C(F)(C1(F)F)C(F)(F)C(F)(F)C1(F)C(F)(F)C(F)(F)C(F)(F)C(F)(F)C12F` (stereo not drawn), the Potency entry in assay [1], in assay [2], in [3], in assay [4], in assay [5] and in assay [6] was “inactive” throughout. Moreover, the call in assay [7] and in assay [8] was inactive.

Turning to `O=C(Cl)c1ccc(F)c(Cl)c1`, the Potency result in assay [1], in assay [2], in assay [3], in assay [4] and in [5] was “inactive” throughout. Besides, the molecule was called inactive in assay [10], in assay [7] and in [8].

Regarding `CC(=O)Nc1ccccc1O`, the Potency entry in assay [1], in assay [2], in [3], in assay [4] and in assay [6] was “inactive” in each case. Moreover, the result in [10], in assay [7], in [8] and in assay [9] was inactive.

For the molecule `CC(O)C(C)O` (stereo not drawn), the Potency result in assay [1], in [2], in assay [3], in [4] and in assay [6] was “inactive” in each case. Besides, the molecule was classed as inactive in [10], in assay [7], in assay [8] and in assay [9].

As to `Cc1ccc(NC=O)c(C)c1`, the Potency result in [1], in [2], in assay [3] and in assay [4] was “inactive” throughout. The result in assay [10], in [7] and in assay [8] was inactive.

As to `Clc1ccccc1-c1nc(-c2ccncc2)no1`, the Potency result in assay [1], in assay [2] and in assay [3] was “inactive” each time. Also, the Potency in assay [4] is 26.6 µM (active). Also, the call in assay [10], in assay [7], in assay [8] and in [9] was inactive.

Regarding `O=C(OCCN1CCOCC1)c1cccnc1Nc1cccc(C(F)(F)F)c1`, the Potency result in assay [1], in assay [2], in assay [3], in assay [5] and in assay [6] was “inactive” each time. Besides, the molecule was classed as inactive in assay [7] and in assay [8].

`C=C(C)C(=O)OCCCCCCCCCCOC(=O)C(=C)C`: the Potency entry in assay [1], in assay [2], in assay [3], in assay [4] and in assay [6] was “inactive” throughout. Further, the outcome in assay [10], in [7], in assay [8] and in [9] was inactive.

Turning to `OCC(O)c1ccccc1` (stereo not drawn), the Potency entry in assay [1], in assay [2] and in assay [3] was “inactive” throughout. For the same molecule, in [5], the Potency was 19.3 µM (active). The outcome in [10], in [7], in [8] and in assay [9] was inactive.

For the molecule `FC(F)(Cl)C(F)(Cl)Cl`, the Potency result in assay [1], in assay [2], in assay [3], in assay [5] and in assay [6] was “inactive” throughout. The result in assay [10], in assay [7], in assay [8] and in [9] was inactive.

Take `CC(=O)Nc1ccn(C2COC(COC(=O)c3ccccc3)O2)c(=O)n1` (stereo not drawn): the Potency entry in [1], in assay [2], in assay [3], in assay [4] and in assay [6] was “inactive” in each case. Moreover, the result in assay [10], in assay [7] and in assay [9] was inactive.

In the case of `O=C(Nc1ccccc1)c1cc([N+](=O)[O-])ccc1Cl`, the Potency entry in assay [1], in assay [2], in assay [3], in assay [5] and in assay [6] was “inactive” each time. Besides, the molecule was classed as inactive in assay [7] and in [9].

As to `O=C(N[C@@H](Cc1ccccc1)[C@@H](O)C(=O)N1C[C@@H](O)[C@@H](O)C1)c1cc2cc(Cl)ccc2[nH]1`, the Potency result in assay [1], in assay [2], in assay [3], in assay [5] and in [6] was “inactive” each time. For the same molecule, the molecule was called inactive in [10], in assay [7] and in assay [8].

Take `COC=O`: the activity change, negative = inhibition was 4.44% [at 8.39 µM] in [1] and -3.19% [at 8.39 µM] in assay [4]. For the same molecule, the activity change, negative = cytotoxicity in [2] was -3.92% [at 8.39 µM]; in assay [6], 7.63% [at 8.39 µM]; in [7], 8.3% [at 6.97 µM]. In addition, the activation was 0.0776% [at 8.39 µM] in assay [3] and -0.257% [at 6.97 µM] in assay [8]. Besides, in [9], the activity, negative = inhibition is 1.15% [at 4.65 µM].

With `C=C[Si]1(C)O[Si](C)(C=C)O[Si](C)(C=C)O[Si](C)(C=C)O1` (stereo not drawn), the Potency entry in assay [1], in assay [2], in [3], in assay [4] and in assay [6] was “inactive” in each case. Also, the molecule was called inactive in [10], in assay [7], in assay [8] and in assay [9].

As to `Cc1ccc2c(Cl)cc(Cl)c(O)c2n1`, the Potency entry in [1], in [2], in assay [3], in assay [4] and in [6] was “inactive” throughout. The molecule was classed as inactive in assay [10], in assay [7], in [8] and in assay [9].

In the case of `CCc1ccc2c(c1)C(=O)c1ccccc1C2=O`, the Potency entry in assay [1], in assay [2], in assay [3] and in assay [5] was “inactive” throughout. Further, the result in assay [10], in [7], in assay [8] and in assay [9] was inactive.

On to `Cc1cc(N)n(-c2ccccc2)n1`, for which the Potency entry in [1], in [2], in assay [3], in [4] and in assay [6] was “inactive” throughout. The call in assay [7] and in [8] was inactive.

As for `CC(C)CC(C)(C)C`, the Potency result in [1], in assay [2], in assay [3] and in assay [5] was “inactive” each time. The Potency in [6] was 31.8 µM (active). The result in [10], in assay [7], in [8] and in assay [9] was inactive.

As to `NCCOCCOCCN`, the Potency result in assay [1], in assay [2] and in assay [3] was “inactive” each time. Besides, the Potency in [5] was 15.4 µM (active). Further, the outcome in [10], in assay [7], in assay [8] and in [9] was inactive.

Turning to `CCCCCCOC(=O)c1ccccc1`, the Potency result in assay [1], in assay [2] and in [3] was “inactive” each time. The Potency in assay [5] was 15.4 µM (active). In addition, the result in [10], in [7], in [8] and in assay [9] was inactive.

Consider `CC(C)(C)c1ccc(CCC=O)cc1`, for which the Potency entry in [1], in assay [2], in assay [3], in assay [4] and in assay [6] was “inactive” in each case. For the same molecule, the outcome in assay [10], in [7], in [8] and in assay [9] was inactive.
